Laboratory results reported in PubChem BioAssay AID1851 (National Center for Advancing Translational Sciences (NCATS), 2009).
Values joined by “and” are separate entries in the source; they are usually repeats but may differ in a detail not shown here. Equal entries are not always repeated. Hit rate of the full screen: of about 16,000 compounds, about 5,700 (36%) were called active. Not shown: some 24% with an inconclusive outcome. The list shows a part of the results. Values without a mark were called inactive. The call rests on the fitted dose curve; in most records, active means well fitted curve in the direction sought with a large enough effect; inconclusive means small, poorly fitted or top-dose-only effect, or effect the other way; inactive means no such curve, though single readings can be large or run the other way.

What follows are compounds tested against Cytochrome P450 1A2 (Homo sapiens) (UniProt P05177) (assay: Cytochrome panel assay with activity outcomes). Conditions: recombinant CYP, pro-luciferin dealkylation, luminescence, p450-cyp1a2; series mostly up to 57.1 µM.
Sequence of Cytochrome P450 1A2 (Homo sapiens) (P05177 whole entry, looked up): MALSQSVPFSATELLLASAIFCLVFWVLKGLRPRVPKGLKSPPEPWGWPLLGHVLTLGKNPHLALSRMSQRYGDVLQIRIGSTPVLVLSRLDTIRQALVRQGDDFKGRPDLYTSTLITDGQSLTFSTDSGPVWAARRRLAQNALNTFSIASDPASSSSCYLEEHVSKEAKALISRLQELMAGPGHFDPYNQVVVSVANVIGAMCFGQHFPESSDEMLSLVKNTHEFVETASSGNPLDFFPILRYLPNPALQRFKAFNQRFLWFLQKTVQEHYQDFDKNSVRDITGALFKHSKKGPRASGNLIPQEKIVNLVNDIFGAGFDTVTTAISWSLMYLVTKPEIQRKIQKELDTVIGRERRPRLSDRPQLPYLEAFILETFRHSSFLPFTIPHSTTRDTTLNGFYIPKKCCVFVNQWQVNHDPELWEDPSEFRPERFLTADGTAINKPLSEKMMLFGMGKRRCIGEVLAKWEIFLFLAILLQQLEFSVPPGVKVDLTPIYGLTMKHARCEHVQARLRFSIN
On the % scale 0 is the no-effect control and ±100 the full control effect.

Structure (SMILES) | activity, negative = inhibition | AC50
CN(C)c1ccc(-c2nc(-n3ccnc3)c3ccccc3n2)cc1 | – | 0.316 µM (active)
COc1cccc(-c2cc(C(F)(F)F)nc(N3CCOCC3)n2)c1 | – | 0.794 µM (active)
O=C(NNC(=O)c1sc2ccccc2c1Cl)Nc1ccc(Cl)cc1 | – | 0.501 µM (active)
C#CCCCO/N=C1/[C@H]2O[C@@H]2[C@@H](O)[C@H]2[C@H]1CCn1c(=O)n(C)c(=O)n12 | -0.0514% [at 11.4 µM] | –
COc1cccc([C@H]2Oc3ccc(OC)cc3/C(=N\O[C@@H]3O[C@H](COC(C)=O)[C@H](OC(C)=O)[C@H](OC(C)=O)[C@H]3OC(C)=O)[C@@H]2O)c1 | 2.78% [at 11.4 µM] | –
COc1cccc(C(=O)Nc2ccc(-c3nnc(-c4ccco4)o3)cc2)c1 | – | inactive
CC(=O)OC[C@@H]1O[C@H](C/C=N\O[C@@H](C)c2cn([C@H]3COC[C@H]3O)nn2)C=C[C@@H]1OC(C)=O | -4.99% [at 11.4 µM] | –
CC12CCC(C(=O)Nc3ccccc3Br)(C/C1=N\O)C2(C)C (stereo not drawn) | – | inactive
CCCn1nnnc1-c1cc(Cl)cc(Cl)c1 | – | 2.82 µM (active)
Cc1ccc(C)c(S(=O)(=O)NCc2ccc(C(=O)N3CCC(Cc4ccccc4)CC3)cc2)c1 | – | inactive
CCOc1cc(CNCCO)cc(Br)c1OCc1ccccc1Cl | – | 0.158 µM (active)
COC(=O)[C@@H]1O[C@@H](SCCN)[C@@H](O)[C@H](O)[C@H]1O | 10.2% [at 2.29 µM] | –
N[C@@H](C(=O)O)c1cc(O)ccc1Cl | – | 15.8 µM (active)
C[N+](C)(C)CCN(Cc1ccc(Cl)cc1)c1ccccn1 | – | inactive
COc1ccc(OC)c2[nH]c(=O)c(CCNS(=O)(=O)c3ccc(Cl)cc3)cc12 | – | 12.6 µM (active)
Cc1cccc(NS(=O)(=O)c2c(C)n[nH]c2C)c1 | – | inactive
COc1ccc(C(=O)NC(=S)NCc2ccccc2)cc1 | – | 3.16 µM (active)
Oc1[nH]c2ccccc2c1/C=N/c1nccs1 | – | 0.251 µM (active)
COc1ccc(N2CC(C(=O)OCC(=O)c3cccc(OC)c3)CC2=O)cc1 (stereo not drawn) | – | 20 µM (active)
Cc1ccc2[nH]c3c(c2c1)CN(C(=O)CN1c2ccc(F)cc2CCC1C)CC3 (stereo not drawn) | – | 5.62 µM (active)
Cn1ncc2c(Cl)ncnc21 | -5.24% [at 11.4 µM] | –
O=[N+]([O-])c1ccc(Nc2nc3ccccc3s2)cc1 | -20% [at 11.4 µM] | –
C#CCSc1nncn1C(=O)/C=C/c1ccccc1 | – | 15.8 µM (active)
CN1CCN(c2ccc([N+](=O)[O-])cc2NC(=O)c2ccccc2Cl)CC1 | – | inactive

Structure (SMILES) | activity, negative = inhibition | AC50
CC(C)C(=O)Nc1ccc(C(=O)NNC(=O)CCCOc2ccc(Cl)cc2Cl)cc1 | – | inactive
COc1ccc(CNc2cc(-c3cccc(NS(C)(=O)=O)c3)ncn2)c(OC)c1 | – | 15.8 µM (active)
O=S(=O)(c1ccccc1)N1CCC[C@@]2(CCN(Cc3nccs3)C2)C1 | – | 15.8 µM (active)
CCCCN1C(=O)CCC(C(=O)O)C1c1ccccc1 (stereo not drawn) | – | inactive
CS(=O)(=O)Nc1ccc(C(=O)N2CCN(c3ccccc3)CC2)cc1 | – | inactive
COC(=O)c1ccc(Oc2coc3cc(OCc4cnn(-c5ccccc5)c4)ccc3c2=O)cc1 | – | inactive
COc1ccc(C(C(=O)NC2CCCC2)N(C(=O)c2snc(-c3ccc(F)cc3)c2N)c2ccccc2)cc1 (stereo not drawn) | – | inactive
N#C[C@H]1CN[C@H](N)N[C@@H]1N | -11.6% [at 2.29 µM] | –
COc1cccc(N(C(=O)Cn2nnc(-c3ccc(C)cc3)n2)C(C(=O)NC(C)(C)C)c2c[nH]c3ccccc23)c1 (stereo not drawn) | – | inactive
COCCn1c(=O)cnc2cnc(Oc3ccc(OC)cc3)nc21 | – | 5.01 µM (active)
CC(=O)O[C@]1(C(C)=O)CC[C@@H]2[C@@H]3C=C(Cl)C4=CC(=O)[C@H]5C[C@@H]5[C@]4(C)[C@H]3CC[C@]21C | – | inactive
Cc1oc(=O)c(NC(=O)c2ccccc2)cc1C(=O)c1ccccc1 | – | 12.6 µM (active)
Cc1ccc(C)c(S(=O)(=O)NC(CC(C)C)C(=O)O)c1 (stereo not drawn) | – | inactive
C[C@@H]1/C=C\CC(=O)OC[C@H](C)C(=O)N[C@@H](C)C(=O)OC1 | -0.299% [at 11.4 µM] | –
COC(=O)C/C=C\[C@@H](C)[C@@H](/C=N\O[C@@H]1O[C@H](COC(C)=O)[C@H](OC(C)=O)[C@H](OC(C)=O)[C@H]1OC(C)=O)OC | 8.95% [at 11.4 µM] | –
CCCC1(C(=O)OC)C=C2C(=C(C)C(=O)C2C)CN1 (stereo not drawn) | – | inactive
CC(Oc1ccc(Cl)cc1)c1ccnn1S(=O)(=O)c1ccccc1 (stereo not drawn) | – | 15.8 µM (active)
COc1ccc(-c2ccc3c(n2)CCCN3C[C@H](O)CN2CCCc3nc(-c4ccc(Br)cc4)ccc32)cc1 | -3.07% [at 11.4 µM] and -10.4% [at 11.4 µM] | –
O=c1[nH][nH]c(C(F)(F)F)c1C=Nc1ccccc1Cl | – | 14.1 µM (active)
O=C(O)c1ccc(C(=O)c2ccccc2C(=O)O)cc1C(=O)O | 2.76% [at 11.4 µM] | –
COc1ccc(NC(=O)N2CC3(CCN(C(=O)c4c(C)noc4C)CC3)C2)cc1 | – | inactive
O=C(CC1C(=O)NCCN1C(=S)Nc1ccccc1)Nc1ccc2c(c1)OCCO2 (stereo not drawn) | – | inactive
COc1cc(/C=C(\C#N)C(=O)NCC2CCCO2)c([N+](=O)[O-])cc1OC (stereo not drawn) | – | 4.47 µM (active)
CCCCN(C)Cc1c(C)[nH]c2ccc(Cl)cc2c1=O | – | 5.01 µM (active)

Structure (SMILES) | activity, negative = inhibition | AC50
COC(=O)c1sccc1NC(=O)CSc1cc(Cl)ccc1Cl | – | 2.51 µM (active)
O=C(O)c1c(-c2c3ccc(=O)cc-3oc3cc(O)ccc23)cc2ccccc2c1-c1ccccc1 | -17.6% [at 2.29 µM] | –
COc1ccc(O[C@H]2C=C[C@@H](c3ccccc3)O[C@H]2COC(=O)CC/C(C)=N\O[C@@H](C)c2cn([C@H]3COC[C@H]3O)nn2)cc1 | -4.14% [at 11.4 µM] | –
Cc1cccc(C)c1OC[C@H](C)N | – | 2.51 µM (active) and 398 nM (active)
CC(C)n1cc(/C=C2/SC(=O)N(CC(=O)Nc3ccc4c(c3)OCO4)C2=O)c2ccccc21 | – | inactive
COC(=O)N1CCC2(CCCN(Cc3ccccc3)C2)CC1 | – | inactive
CCCCCCCCn1cc(C(C)=O)c(=O)[nH]c1=O | – | 15.8 µM (active)
CCCCC1CC(/C(C)=N/NC(N)=O)OC1=O (stereo not drawn) | – | inactive
N#Cc1cccc(-c2cncnc2NCc2cccs2)c1 | – | 1.58 µM (active)
C[C@H](NCCc1ccc(O)cc1)[C@@H](O)c1ccc(O)cc1 | – | inactive
CC(C)CO/N=C1/C[C@@H](O)[C@@H](O)[C@@H]2[C@@H]3C(=O)N([C@@H](C)c4ccccc4)C(=O)[C@H]3CC[C@H]12 | 4.53% [at 11.4 µM] | –
O=C(OCc1nc2ccccc2[nH]1)C12CC3CC(CC(C3)C1)C2 | – | 22.4 µM (active)
NC(=O)c1ccc(C2SCC(=O)N2Cc2ccccc2)cc1 (stereo not drawn) | – | inactive
CCC(Sc1nc2cc3c(cc2c(=O)n1Cc1ccco1)OCO3)C(=O)Nc1ccccc1OC (stereo not drawn) | – | inactive
O=C(Nc1cnc2ccccc2c1)c1cccc(-n2cnnn2)c1 | – | 12.6 µM (active)
CCCCNC(=O)NS(=O)(=O)c1cnccc1Sc1ccc(Cl)cc1 | – | inactive
C=CCSC[C@@H]1Nc2cc(Cl)c(S(N)(=O)=O)cc2S(=O)(=O)N1 | – | inactive
O=C(c1cnccn1)N1CCC2(CCN(Cc3nccs3)CC2)CC1 | – | inactive
C1CCc2nnnn2CC1 | – | inactive
COc1ccc(OC)c2[nH]c(=O)c(CCNS(=O)(=O)c3ccccc3)cc12 | – | 12.6 µM (active)
CCOC(=O)N/N=C1/C[C@@H](O)[C@@H](O)[C@@H]2[C@@H]3C(=O)N(Cc4ccccc4)C(=O)[C@H]3CC[C@@H]12 | -3.55% [at 11.4 µM] | –
COc1ccc(-c2cc(C3CCN(c4cc(Cl)nc(N)n4)CC3)[nH]n2)cc1 | – | 15.8 µM (active)
COc1ccc(NC(=O)CSc2nnc(CNC(=O)c3ccco3)n2-c2ccccc2OC)cc1 | – | inactive
CN(C)c1ccc(-c2cncnc2NCc2cccs2)cc1 | – | 0.398 µM (active)

Structure (SMILES) | activity, negative = inhibition | AC50
Cc1nc(N2CCOCC2)nc(N2CCN(c3ccccc3)CC2)c1[N+](=O)[O-] | – | 7.08 µM (active)
COc1ccc(N2C(=O)NC(NC(=O)c3ccncc3)(C(F)(F)F)C2=O)cc1 (stereo not drawn) | – | inactive
COc1ccc(CC(=S)N2CCOCC2)cc1OC | – | inactive
O=c1[nH]c2cc(Br)cnc2nc1/C=C(\O)c1ccc(F)cc1 | – | 0.398 µM (active)
CCN(CC)CCn1c(=S)[nH]c2cc3c(cc2c1=O)OCO3 | – | 15.8 µM (active)
Cc1ccc(/C=C/C(=O)N2CC(C)CC(C)C2)o1 (stereo not drawn) | – | 8.91 µM (active)
COc1ccc(CNc2nc(-c3cccc(NS(C)(=O)=O)c3)nc3ccccc23)c(OC)c1 | – | 15.8 µM (active)
CCSC[C@@H](N)C(=O)O | -1.61% [at 2.29 µM] | –
c1ccc(CN(CC2=NCCN2)c2ccccc2)cc1 | – | inactive
O=c1[nH]cc(CS(=O)(=O)Cc2c[nH]c(=O)[nH]c2=O)c(=O)[nH]1 | -24.4% [at 11.4 µM] | –
O=C1C[C@H](c2ccccc2)[C@@H](c2ccc(Br)cc2)O1 | -6.17% [at 11.4 µM] | –
Cn1c(=O)c(-c2ccccc2)nc2cnc(OCc3ccccc3)nc21 | – | 1.58 µM (active)
O=C(NCc1cccnc1)C1COc2ccccc2O1 (stereo not drawn) | – | 15.8 µM (active)
O=C(OCC(=O)c1cccs1)c1cccc(C(=O)OCC(=O)c2cccs2)n1 | – | 15.8 µM (active)
O=C1C[C@@H](O)[C@@H](O)[C@H]2[C@@H]3C(=O)N(c4cccc(Oc5ccccc5)c4)C(=O)[C@@H]3CC[C@H]12 | 0.387% [at 11.4 µM] and -5.49% [at 11.4 µM] | –
COCCNc1cc(-c2ccccc2C)ncn1 | – | 15.8 µM (active)
CCN(CC)C(=O)COc1ccc(S(=O)(=O)N2CCOCC2)cc1 | – | inactive
CCCn1c2c(c(O)c(C(=O)NCc3ccccc3)c1=O)CCCC2 | – | 1.26 µM (active)
COc1ccc(NC(=O)N2CCCC3(CCN(C(=O)c4csnn4)CC3)C2)cc1 | – | inactive
FC(F)(F)c1cc(-c2ccco2)nc(NCc2cccs2)n1 | – | 0.158 µM (active)
O=C(NCc1ccc2c(c1)OCO2)C1CC(c2cccc(Br)c2)=NO1 (stereo not drawn) | – | 2 µM (active)
